About 5,100 (1.2%) of roughly 410,000 compounds were called active. Roughly 8% stayed inconclusive and do not appear here. Calls come from the whole dose curve; tested in HEK293T cells. What follows is part of a selection rich in actives, with near analogues and random picks from the rest.
Test: High Throughput Screening for Foot and Mouth Disease Virus Antivirals; note: read-out not given here; nearly all actives have a fitted effect of over 45% in size
Conditions: FMDV antiviral cell-based qHTS; series mostly up to 57.9 µM; activity change, negative = inhibition: at the top concentration
% is set by controls: 0 for no effect and ±100 for the full control effect; potency is the fitted concentration of half-maximal effect.

Row | SMILES | activity change, negative = inhibition | Potency
1 | O=C(CCS(=O)(=O)c1ccccc1)N(Cc1cccnc1)c1nc2c(F)cccc2s1 | -14.1% (inactive) | 
2 | COc1ccc(-c2cc(-c3ccccc3)nc3c2COc2ccc(Cl)cc2-3)cc1 | -22.2% (inactive) | 
3 | CCCCCCCCCCOC(=O)Cn1c(COc2cccc(OC)c2)[n+](C)c2ccccc21 |  | 28.2 µM (active)
4 | Cc1ccc(OCCC(=O)OCC(=O)N2c3ccccc3NC(=O)C2(C)C)cc1 | -21.8% (inactive) | 
5 | CC(C)C(N)C(=O)OCCOCn1cnc2c(=O)[nH]c(N)nc21 (configuration not stated) | 33.8% (inactive) | 
6 | Cc1ccsc1C(=O)OCC(=O)c1cc(C)n(CC2CCCO2)c1C (configuration not stated) |  | 100 µM (active)
7 | COc1ccc(S(=O)(=O)NCc2cccn2Cc2cccc(C)c2)cc1 | 71.6% (inactive) | 
8 | Cc1cc(C)cc(CN2CCc3nnc(C(NS(C)(=O)=O)C(C)C)n3CC2)c1 (configuration not stated) | 2.42% (inactive) | 
9 | CCc1ccc(-n2c(SCc3cc(=O)n4cc(Br)ccc4n3)nc3[nH]ncc3c2=O)cc1 |  | 31.6 µM (active)
10 | O=C(Nc1ccc(S(=O)(=O)N2CCOCC2)cc1)c1ccc2ncsc2c1 | -22.9% (inactive) | 
11 | O=C(Nc1ccc(F)cc1)C1CCCN(S(=O)(=O)c2ccc(-n3cnnn3)cc2)C1 (configuration not stated) | -27.8% (inactive) | 
12 | COC(C[C@H](O)CC(=O)[C@@H](C)OCc1ccccc1)OC | -7.66% (inactive) | 
13 | COc1ccc2c(c1)NC(=O)C2CC(=O)N1CCOc2c(cc(-c3cnc4ccccc4c3)cc2OC)C1 (configuration not stated) | -23.5% (inactive) | 
14 | CCc1ccc(OCC(=O)N2CCN(CC(=O)Nc3ccccc3Cl)CC2)cc1 | -11.6% (inactive) | 
15 | CCOC(=O)c1cc(C)nc(S(C)(=O)=O)c1C#N |  | 35.5 µM (active)
16 | CC=CCn1c(SCCCc2ccccc2)nc2c1c(=O)[nH]c(=O)n2C | -12.5% (inactive) | 
17 | COc1ccc(C(=O)/C=C/Nc2ccccn2)cc1 |  | 8.91 µM (active)
18 | CCOC(=O)c1c(NC(=O)c2cc(CC)on2)sc(C(C)=O)c1C | 0.248% (inactive) | 
19 | CCCNc1ncnc2c1c(-c1ccccc1)cn2-c1ccc(OCC)cc1 | -19.6% (inactive) | 
20 | CC(C)(C)c1ccc(OC(=O)N2CCCCC2)cc1 | 25.1% (inactive) | 
21 | C=CCN1CCN(C(=O)CCCc2ccccc2)CC1 |  | 14.1 µM (active)
22 | CC(N)(C(=O)O)c1ccc(-c2nn[nH]n2)cc1 (configuration not stated) | -9.72% (inactive) | 
23 | COc1ccc(NC(=O)N2CC3(CCN(C(C)=O)CC3)C2)cc1 | -13.1% (inactive) | 

Row | SMILES | activity change, negative = inhibition | Potency
24 | O=C(COc1ccc2ccc(=O)oc2c1)NCC(O)c1ccccc1 (configuration not stated) | -9.08% (inactive) | 
25 | O=C(c1csnn1)N1CCC2(CC1)CN(c1ncccn1)C2 | -1.68% (inactive) | 
26 | O=C(c1ccc2c(c1)N(Cc1ccc(Cl)cc1)C(=O)c1ccccc1S2(=O)=O)N1CCCCC1 | -18.2% (inactive) | 
27 | CCOC(=O)C(=O)C1C(=O)Nc2ccccc21 (configuration not stated) | -14.8% (inactive) | 
28 | COc1ccc(CN2CCC3(CCC(CNC(=O)c4ccco4)O3)CC2)cc1OC (configuration not stated) | 3.86% (inactive) | 
29 | CC[C@H](C)C(=O)N[C@H]1CCCN1C(=O)/C=C/c1ccccc1 | -13.9% (inactive) | 
30 | COc1cccc(N2CCN(C(=O)Nc3ccc4c(c3)NC(=O)CO4)CC2)c1 | -24.9% (inactive) | 
31 | CC1C(C)N(C(=O)CCl)c2ccccc2N1C(=O)CCl (configuration not stated) |  | 3.55 µM (active)
32 | Cc1ccc(C(=O)NNC(=O)OC(C)(C)C)c(Cl)c1 | 17.1% (inactive) | 
33 | CCNc1ncc2ncc(=O)n(Cc3cccc(OC)c3)c2n1 | -19.5% (inactive) | 
34 | Cc1cc(S(=O)(=O)N2CCOCC2)ccc1OCC(=O)N1CCOCC1 | -0.573% (inactive) | 
35 | COc1cccc(-c2ccc(O)c(CNC3CN4CCC3CC4)c2)n1 (configuration not stated) | -2.84% (inactive) | 
36 | COc1ccc(OCc2ccc(-c3nc(C#N)c(N4CCN(c5ccccc5)CC4)o3)o2)cc1 | -19.7% (inactive) | 
37 | O=c1oc2ccccc2c(O)c1C(c1ccccc1O)c1c(O)c2ccccc2oc1=O | -1.16% (inactive) | 
38 | COc1ccccc1-c1cc(NCc2cccs2)ncn1 | 9.02% (inactive) | 
39 | CCC(=O)N1c2ccccc2CC1C(=O)N1CCN(c2cccc(OC)c2)CC1 (configuration not stated) | -4.67% (inactive) | 
40 | COC(=O)c1ccccc1NC(=O)Cn1c(=O)cc(C)c2c(C)nn(-c3cccc(Cl)c3C)c21 | -15.1% (inactive) | 
41 | CCOc1ccc(N/C=C/C(=O)c2ccccc2)cc1 |  | 10 µM (active)
42 | Cc1cc(C)nc(S/C=C/C(=O)c2ccccc2)n1 |  | 12.6 µM (active)
43 | Cc1ccc(NC(=O)Nc2sc3nc4n(c(=O)c3c2C)CCC(C)CC4)c(Cl)c1 (configuration not stated) | -23.1% (inactive) | 
44 | CCc1ccc(C(=O)NNC(=O)C2CCN(c3ncnc4sc(C)c(C)c34)CC2)cc1 |  | 31.6 µM (active)
45 | CCC(C(=O)Nc1cccc(-c2nc3cccnc3s2)c1C)c1ccccc1 (configuration not stated) | -3.42% (inactive) | 
46 | CCOC(=O)/C(=C\c1ccc([N+](=O)[O-])cc1)C(=O)c1cc(C(C)=O)c(Nc2ccccc2)s1 |  | 15.8 µM (active)

Row | SMILES | activity change, negative = inhibition | Potency
47 | O=C(c1cnccn1)N1CCC[C@@]2(CCN(Cc3ccncc3)C2)C1 | 4.24% (inactive) | 
48 | CN1CCCCCC1C(=O)NCCN1Cc2ccccc2OC(c2ccsc2)C1 (configuration not stated) | 0.0789% (inactive) | 
49 | C=C1C(=O)C23C(O)C1CCC2[C@]12COC3(O)C(O)C1C(C)(C)CC[C@H]2O (some centres not stated) |  | 28.2 µM (active)
50 | CC(=O)c1ccc(NC(=O)CSc2nnc(NC(=O)Nc3ccccc3)s2)cc1 | 27.2% (inactive) | 
51 | Nc1nc2[nH]c(=O)c(=O)[nH]c2c(=O)[nH]1 | 7.3% (inactive) | 
52 | CN(Cc1cn(Cc2ccc(C(F)(F)F)cc2)nn1)C1CN(Cc2cn(Cc3ccc(C(F)(F)F)cc3)nn2)S(=O)(=O)C1 (configuration not stated) |  | 17.8 µM (active)
53 | COC(=O)N1CCC2(CCCN(c3ccncc3)C2)CC1 | -9.77% (inactive) | 
54 | Cc1nnc(SCCCCSc2nnc(C)c(=O)[nH]2)[nH]c1=O | -7.02% (inactive) | 
55 | COCCCNC(=O)c1ccc(-c2c(C)noc2C)c2ccoc12 | 27.2% (inactive) | 
56 | O=S(=O)(NCC(c1ccccc1)N1CCc2ccccc21)c1ccccc1 (configuration not stated) | -18% (inactive) | 
57 | O=c1oc2ccccc2cc1-c1cn(-c2ccccc2)c(=S)[nH]1 |  | 12.6 µM (active)
58 | CC1(C(=O)NS(=O)(=O)c2ccccc2)CCN1C(=O)C/C=C/c1ccccc1 (configuration not stated) | -14.2% (inactive) | 
59 | COc1ccc(S(=O)(=O)NCC(c2ccc(N(C)C)cc2)N2CCCC2)cc1 (configuration not stated) | -22.1% (inactive) | 
60 | Cc1ccc(-c2ccnc(-n3ncc(C(=O)N(C)Cc4cccc5ncccc45)c3C3CC3)n2)o1 | -0.786% (inactive) | 
61 | Nc1ccc([N+](=O)[O-])cc1 | -19.3% (inactive) | 
62 | c1ccc(CN2CCN(Cc3ccc4c(c3)CN(Cc3c[nH]c5ccccc35)CCO4)CC2)nc1 | -12.3% (inactive) | 
63 | O=C(O)c1c(CNCc2cccc(F)c2)c2ccccc2n1Cc1ccccc1 | 25% (inactive) | 
64 | CCOC(=O)c1cc(OC(=O)c2ccccc2Cl)n(-c2ccccc2)n1 | -8.7% (inactive) | 
65 | CC(C)N1C[C@@H](NCc2ccccc2O)C[C@H]1C(=O)N1CCN(c2cccc(C(F)(F)F)c2)CC1 | -12.8% (inactive) | 
66 | Cc1ccc(CSc2nc3ccsc3c(=O)n2CCC(C)C)cc1 | -28.8% (inactive) | 
67 | N#C/C(=C\c1ccccc1F)c1nc2ccccc2c(=O)[nH]1 | -17.8% (inactive) | 

Source: PubChem BioAssay AID1159524 (National Center for Advancing Translational Sciences (NCATS), 2015)
